Measurements: PubChem BioAssay (Tox21)
Records with an inconclusive call do not appear. Where a call stands in place of a potency, no number is given. Active and inactive are the calls of the source. The call rests on the fitted dose curve; in most records, active means well fitted cell-killing curve with a large enough effect in the repeat runs; inconclusive means weak or mixed curves, or effect the other way; inactive means flat fitted curve, though single readings scatter.

Legend:
[1] = cAMP Responsive Elements (CRE) small molecule antagonists, cell-based qHTS assay: qHTS cell viability counter screen (AID 2060913); further: nearly all actives have a fitted effect of over 40% in size
Outline: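 Steps: cells plated and held 18 hrs at 37 C/5% CO2; compounds and NKH477 (0.25 uM final) added; 3 hrs incubation; reporter substrate read; CellTiter-Glo added to measure cytotoxicity by luminescence.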

[2] = cAMP Responsive Elements (CRE) small molecule agonists, cell-based qHTS assay: qHTS cell viability counter screen (AID 2060914);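 further: viability read after 3 h of compound exposure; nearly all actives have a fitted effect of over 50% in size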
Outline: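 Cells are seeded and incubated 18 h, treated with compounds in DMSO for 3 h, read for the bla reporter, then given CellTiter-Glo; luminescence is measured after 30 min at room temperature.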
Potency means the concentration at half of the fitted maximal effect.

Row | Structure (SMILES) | Potency [1] | Potency [2]
1 | CC(C)CC(C)(C)C | inactive | inactive
2 | Nc1ccc(Oc2ccc(N)c(N)c2)cc1 | inactive | inactive
3 | CN1CCC(OC(c2ccccc2)c2ccccc2)CC1 | inactive | inactive
4 | NCc1cccc(CN)c1 | inactive | inactive
5 | CCCCCCOc1cc(C)c(O)c(C)c1C | 55.1 µM (active) | inactive
6 | O=C(O)C(=O)Cc1c[nH]c2ccccc12 | inactive | inactive
7 | CCCCCC(=O)O | inactive | inactive
8 | CCN1CCN(c2cc3c(cc2F)c(=O)c(C(=O)O)cn3C2CC2)CC1 | inactive | inactive
9 | COc1ccc(OC)c(N=Nc2c(O)ccc3ccccc23)c1 | inactive | inactive
10 | Cc1cn[nH]c1 | inactive | inactive
11 | CC12CCC(CC1=O)C2(C)C (stereo not given) | inactive | inactive
12 | NCCS(=O)(=O)O | inactive | inactive
13 | CC(C)OC(=O)c1ccccc1 | inactive | inactive
14 | O=[N+]([O-])c1ccc2[nH]ncc2c1 | inactive | inactive
15 | CCC(Cc1c(I)cc(I)c(N)c1I)C(=O)O (stereo not given) | inactive | inactive
16 | CC(C)(C)c1ccc(O)c(O)c1 | inactive | inactive
17 | O=c1c(O)c(-c2ccc(O)cc2)oc2cc(O)cc(O)c12 | inactive | inactive
18 | CC(C)O | inactive | inactive
19 | CCC/C=C/C=O | inactive | inactive
20 | Nc1ccc(S(=O)(=O)O)c(N)c1 | inactive | inactive

Row | Structure (SMILES) | Potency [1] | Potency [2]
21 | CCN1C=CN(C)C1C (stereo not given) | inactive | inactive
22 | Cc1c(C(=O)O)c(O)cc2c1C(=O)c1c(O)c([C@@H]3O[C@H](CO)[C@@H](O)[C@H](O)[C@H]3O)c(O)c(O)c1C2=O | inactive | inactive
23 | CC(C)(C)C(=O)CCc1ccc(Cl)cc1 | inactive | inactive
24 | O=C(O)C(=O)O | inactive | inactive
25 | c1ccc2[nH]ccc2c1 | inactive | inactive
26 | Cc1ccc(C(=O)c2ccccc2)cc1 | inactive | inactive
27 | Cc1ncc([N+](=O)[O-])n1CCO | inactive | inactive
28 | CN(C)CCc1c[nH]c2ccc(CS(=O)(=O)N3CCCC3)cc12 | inactive | inactive
29 | C(=C(c1ccccc1)c1ccccc1)c1ccccc1 | inactive | inactive
30 | NC(=O)NS(=O)(=O)c1ccc(Cl)cc1 | inactive | inactive
31 | O=C(O)P(=O)(O)O | inactive | inactive
32 | CN(C)C=O | inactive | inactive
33 | CCCCCCCCSCCO | inactive | inactive
34 | Oc1c(Cl)cc(Cl)c(Cl)c1Cl | inactive | inactive
35 | O=NO | inactive | inactive
36 | O=c1[nH]nc(-c2ccc([N+](=O)[O-])o2)o1 | inactive | inactive
37 | CC(C)(C)S | inactive | inactive
38 | CCCOc1ccc2c(c1)CC[C@@H]1[C@@H]2CC[C@]2(C)C(OC)CC[C@@H]12 (stereo not given in full) | inactive | inactive
39 | O=[N+]([O-])c1ccc2ncccc2c1 | inactive | inactive
40 | COc1ccc(C(=O)Nc2ccccc2)cc1[N+](=O)[O-] | inactive | inactive

Row | Structure (SMILES) | Potency [1] | Potency [2]
41 | C/C=C(\C)C#N | inactive | inactive
42 | NC(=O)COCCN1CCN(C(c2ccccc2)c2ccc(Cl)cc2)CC1 (stereo not given) | inactive | inactive
43 | CC(C(=O)O)c1cccc(C(=O)c2ccccc2)c1 (stereo not given) | inactive | inactive
44 | Cn1cnc2c(=O)[nH]c(N)nc21 | inactive | inactive
45 | Cc1cc(O)c(C(C)(C)C)cc1Sc1cc(C(C)(C)C)c(O)cc1C | 21.6 µM (active) | 38.5 µM (active)
46 | CCNC(=O)NCc1cccc(Cl)c1 | inactive | inactive
47 | CC(C)Nc1nc(N)nc(Cl)n1 | inactive | inactive
48 | CC(=O)c1ccc2c(c1)N(CCCN(C)C)c1ccccc1S2 | inactive | inactive
49 | CC(C)(O)c1ccc(CNC(=O)c2cccnc2Oc2ccc3nonc3c2)cc1 | inactive | inactive
50 | CCCCCCn1c(=O)c2c(ncn2C)n(C)c1=O | inactive | inactive
51 | CCC1CO1 (stereo not given) | inactive | inactive
52 | OCC(F)(F)F | inactive | inactive
53 | O=C(O)/C=C/c1ccc(/C=C/C(=O)O)cc1 | inactive | inactive
54 | CC1=CCC(C(C)C)=CC1 | inactive | inactive
55 | CCCCOC(=O)c1ccccc1 | inactive | inactive
56 | CCCCCC1=CCCC1=O | inactive | inactive
57 | CN1CCC[C@@H]1c1cccnc1 | inactive | inactive
58 | CN1[C@@H]2CC(OC(=O)[C@H](CO)c3ccccc3)C[C@H]1[C@@H]1O[C@@H]12 (stereo not given in full) | inactive | inactive
59 | Cn1c(=O)c2c(ncn2CCO)n(C)c1=O | inactive | inactive
60 | CN(CCCN1c2ccccc2CCc2ccccc21)CC(=O)c1ccc(Cl)cc1 | inactive | inactive
